Bioassay records: PubChem BioAssay, National Center for Advancing Translational Sciences (NCATS)
Only some compounds are listed: those with a hit (about 3% of all), similar ones and a draw of the others.
VDR inh – blocks the human vitamin D receptor | P11473 | VDR-SRC2-3 peptide fluorescence polarization, 2 h | Potency, µM, without a hit: max response, negative = inhibition, most hits filed as inhibitors | 0.93% of 400,000 active | AID 504847; further: on the % scale 0 is the no-effect control and ±100 the full control effect
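Two reagent solutions held at 4 deg C in the dark were dispensed, compounds pinned at 23 nl, and the mixture incubated 2 h at room temperature. Read-out: fluorescence polarization of VDR–SRC2-3 peptide binding.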
PLK1 PBD block – blocks phosphopeptide binding to human PLK1 polo-box domain. AID 720504. Potency, µM, for the others: max response, negative = inhibition, usual class: inhibitors. Plk1 PBD binding of FITC phosphopeptide, fluorescence polarization. 2.8% of 360,000 active; further: series mostly up to about 57 µM; on the % scale 0 is the no-effect control and ±100 the full control effect; nearly all actives have a fitted effect of over 65% in size
PTAP TSG101 blk – blocks PTAP/TSG101 interaction to inhibit HIV-1 budding; Fluorescence polarization, FITC-PTAP peptide / Tsg101 binding; Potency, µM (series often up to 115 µM), inactives show top-dose activity change, negative = inhibition, hits mostly inhibitors; 340,000 tested, under 10 active; active means well fitted inhibition curve with a large enough effect in the main read-out, with a control signal flat, not every such curve was filed as active; inconclusive means small, poorly fitted or top-dose-only effect, or effect the other way, or a change in a side signal; inactive means no such curve, though single readings can be large or run the other way; further: % of control where 0% means no effect
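Fluorescence polarization binding of Tsg101 binding domain (10 uM final) to FITC-labeled PTAP peptide (50 nM final) in HEPES pH 7.5 buffer with NaCl, Tween 20, EDTA, TCEP. Compounds added before peptide; binding 20 min at RT.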
KAT2A inh – inhibitors of human GCN5L2 histone acetyltransferase. Q92830. GCN5L2 HAT assay, ThioGlo1 CoA-SH fluorescence. Potency, µM (highest dose often 58.9 µM), for the others: at the highest dose activity change, negative = inhibition, usual class: inhibitors. 0.21% of 390,000 active. AID 504327; further: on the % scale 0 is the no-effect control and ±100 the full control effect
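Preincubate 20nM GCN5L2 with compound 15 min, RT → add 50uM ThioGlo1 + 75uM H3(1-25) + 70uM acetyl-CoA → read fluorescence 0 and 20 min. Primary qHTS; fluorescent artifacts likely.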
USP1 inh – inhibitors of human USP1/UAF1 deubiquitinase; O94782; recombinant USP1/UAF1, Ub-Rhodamine cleavage fluorescence; Potency, µM (titrated, usually from 57.1 µM), for the others: at the highest dose activity change, negative = inhibition, most hits filed as inhibitors; 0.23% of 390,000 active; AID 743255; further: on the % scale 0 is the no-effect control and ±100 the full control effect; nearly all actives have a fitted effect of over 60% in size
Target sequence (O94782 whole entry, looked up): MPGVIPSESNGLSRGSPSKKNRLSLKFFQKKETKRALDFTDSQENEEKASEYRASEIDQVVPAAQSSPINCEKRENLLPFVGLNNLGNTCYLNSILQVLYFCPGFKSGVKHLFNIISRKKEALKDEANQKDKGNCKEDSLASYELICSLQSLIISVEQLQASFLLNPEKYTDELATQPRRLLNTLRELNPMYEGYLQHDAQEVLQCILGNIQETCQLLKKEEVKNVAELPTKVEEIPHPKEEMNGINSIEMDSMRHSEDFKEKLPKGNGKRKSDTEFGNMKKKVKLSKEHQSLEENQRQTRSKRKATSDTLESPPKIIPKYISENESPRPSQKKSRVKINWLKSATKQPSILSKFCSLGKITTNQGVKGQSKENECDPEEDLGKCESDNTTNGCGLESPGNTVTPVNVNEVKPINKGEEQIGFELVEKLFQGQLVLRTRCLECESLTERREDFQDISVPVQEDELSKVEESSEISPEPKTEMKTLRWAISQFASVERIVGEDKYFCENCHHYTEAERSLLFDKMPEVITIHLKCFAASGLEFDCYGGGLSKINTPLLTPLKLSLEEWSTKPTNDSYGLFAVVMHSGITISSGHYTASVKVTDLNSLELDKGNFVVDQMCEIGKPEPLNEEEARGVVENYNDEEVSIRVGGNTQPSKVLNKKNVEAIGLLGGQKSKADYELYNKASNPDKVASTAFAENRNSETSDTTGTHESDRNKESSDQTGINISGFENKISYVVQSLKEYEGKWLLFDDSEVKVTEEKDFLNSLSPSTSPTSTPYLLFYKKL
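USP1/UAF1 complex at 1 nM was preincubated with compound for 15 min at room temperature, then Ub-Rho substrate (150nM final) was added. Fluorescence (480/540 nm) was read kinetically, 6 reads every 60 seconds.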
Starred values were filed as active, the others as inactive; ? = inconclusive; . = not tested or not shown; [ ] = remark or other dose. Unless noted, the call rests on the fitted dose curve; in most records, active means well fitted curve in the direction sought with a large enough effect; inconclusive means small, poorly fitted or top-dose-only effect, or another doubt; inactive means no such curve, though single readings can be large; an effect the other way counts as inactive or inconclusive. Potency means the concentration at half of the fitted maximal effect.

SMILES	VDR inh	PLK1 PBD block	PTAP TSG101 blk	KAT2A inh	USP1 inh
COc1ccc(N2C(c3ccsc3)=Cc3cc4c(cc3C2c2c[nH]c3ccccc23)OCO4)cc1 (stereo unspecified)	.	-2.3%	.	.	.
COC(=O)c1sccc1NC(=O)/C=C/C(=O)O	3.0%	-14.8%	-3.9%	-6.1%	2.8%
Cc1ccc(Cc2c(C)[nH]c(=S)[nH]c2=O)cc1	-15.9%	-15.8%	0.7%	25.5%	-8.8%
CCCCCCCCNS(=O)(=O)CCNCc1ccccc1OC	6.4%	-0.1%	-7.2%	.	-28.4%
O=c1[nH]c2ccccc2c(O)c1SCCO	0.2%	-6.4%	-5.9%	-6.1%	-5.2%
Cc1ccc(Nc2nnc(SCC(=O)Nc3ncc(S(=O)(=O)c4ccc([N+](=O)[O-])cc4)s3)s2)cc1	-5.9%	-6.5%	-3.2%	-0.5%	-8.1%
CCc1c(C(C)S(=O)(=O)c2ccccc2)[nH]c(=O)n1CC (stereo unspecified)	-23.9%	15µM*	-2.7%	-7.3%	-7.9%
O=C1CC(Sc2ncccn2)C(=O)N1c1ccccc1 (stereo unspecified)	14.2%	-2.6%	-3.9%	-0.2%	-16.7%
O=C(/C=C/c1ccccc1)CC(O)(c1ccccc1)C(F)(F)F (stereo unspecified)	-88.3%	?	-6.0%	0.5%	?
Cc1ccc(-n2c(Cl)c(Cl)nc(Cl)c2=O)cc1	?	2.67µM*	-0.8%	-2.2%	-10.2%
COc1ccc(C2=C(Nc3ccc(Br)c(C)c3)c3ccccc3C2=O)cc1	-12.2%	.	.	-4.7%	?
Cc1cc(C)n(-c2nc3ccccc3c(=O)n2OCCOc2ccccc2)n1	-12.5%	3.36µM*	-8.3%	-3.4%	-16.3%
Cc1ccc(N2C(=O)CC(N3CCN/C3=C3\CC/C(=C\c4ccccc4)C3=O)C2=O)cc1 (stereo unspecified)	3.3%	-9.5%	-5.3%	0.5%	-1.6%
Cc1ccc(O)c(CNc2cccc3cccnc23)c1	-10.8%	-2.4%	-1.1%	-9.0%	-19.3%
COCCNC(=O)c1ccccc1N(Cc1ccccc1)S(=O)(=O)c1ccc(C)cc1	-28.0%	26.7µM*	-6.0%	-6.2%	-17.4%
COCCCNC(=O)CSc1nc2ccccc2c(=O)n1CCCN1CCCCC1	-10.3%	-7.5%	2.2%	0.6%	-16.3%
COCC(=O)Nc1cc(C)cn(Cc2c(F)cccc2Cl)c1=O	?	3.36µM*	0.5%	1.4%	-19.4%
COC(=O)c1ccccc1NC(=O)c1ccc(COc2ccccc2)o1	5.0%	-22.7%	-10.4%	.	-3.5%
COc1cc(C(=O)N2Cc3cc4ccccc4nc3C2C)cc(OC)c1OC (stereo unspecified)	.	2.9%	.	.	-15.5%
C=C1CCN(C(Cc2ccccc2)C(=O)Nc2ccc(OC)cc2)S(=O)(=O)c2ccccc21 (stereo unspecified)	-19.0%	.	.	.	.
O=C(c1ccc(COc2ccc(F)cc2)o1)n1cccn1	-1.8%	-11.8%	0.0%	-7.3%	-15.2%
CCOC(=O)c1cc(C(=O)Nc2sc3c(c2C#N)CCCC3)nn1C	?	21.2µM*	-6.7%	-5.1%	-22.6%
COc1ccccc1N1C(=O)CC(Sc2n[nH]c(-c3cccc(C)c3)n2)C1=O (stereo unspecified)	-11.8%	13.4µM*	-1.2%	-12.9%	-16.7%
Cc1cc(C)n(-c2ccc(NC(=O)C3CCN(Cc4ccccn4)CC3)cc2)n1	3.5%	-15.7%	-12.3%	-1.5%	-6.5%
Nc1c(C(=O)NCc2ccc(Cl)cc2)sc2nc(-c3ccc(F)cc3)ccc12	-13.1%	.	.	?	-27.3%
SMILES	VDR inh	PLK1 PBD block	PTAP TSG101 blk	KAT2A inh	USP1 inh
NS(=O)(=O)c1ccc(NC(=S)N2CCC(Cc3ccccc3)CC2)cc1	?	13.4µM*	-10.5%	-5.9%	-9.4%
Cn1ccc(C(=O)Nc2sc3c(c2C#N)CCC3)n1	3.3%	?	-0.9%	-2.2%	-25.6%
Cc1ccc(C)c(N2CCN(C(=O)c3ccc4nc(-c5ccco5)c(-c5ccco5)nc4c3)CC2)c1	-19.3%	5.97µM*	-0.5%	-11.9%	-23.3%
O=C(O)c1ccc(N=NNc2cccc([N+](=O)[O-])c2)cc1	4.3%	-7.6%	1.3%	-8.1%	-15.9%
Cc1cc(NC(=O)CC(C)C)c(=O)n(Cc2c(F)cccc2Cl)c1	-24.8%	-16.0%	-4.8%	3.0%	2.2%
CCN(CC)CCNC(=O)c1cc2cc3ccc(OC)cc3nc2o1	5.0%	-13.7%	-6.7%	?	-7.6%
O=C(COc1cccc(C(F)(F)F)c1)NCC(c1ccco1)N1CCCCC1 (stereo unspecified)	5.3%	5.5%	1.5%	-8.5%	-16.8%
CSC1=NC(=O)/C(=C\c2cccc3ccccc23)S1	79.4µM*	-26.9%	0.0%	-16.4%	-8.2%
COc1ccccc1CNc1nc(C)c(C(=O)N(C)C)s1	?	23.8µM*	0.7%	-13.0%	-13.2%
O=C1c2c(-c3ccc(Br)cc3)noc2CCN1Cc1cn(Cc2cccnc2)nn1	.	3.7%	.	.	.
CC(C)(C)c1ccc(CN2N=Nc3ccccc3S2(=O)=O)cc1	50.1µM*	13.4µM*	-2.2%	?	-19.7%
CCC(COC)Oc1cc(NCc2ccccc2)c2ncn(C(C)C)c2c1 (stereo unspecified)	22.4µM*	?	3.6%	-0.4%	12.6µM*
COc1cccc(Cn2c(=O)cnc3cnc(OC)nc32)c1	-18.7%	.	.	-7.5%	.
Cc1cc(C(F)F)n2nc(C(=O)Nc3sc4c(c3C#N)CCC4)nc2n1	-8.0%	26.7µM*	1.1%	-12.4%	-4.3%
Cc1cc(CC(C)C)n(-c2nc3ccccc3c(=O)n2OCC(N)=O)n1	-15.2%	21.2µM*	-6.3%	-5.0%	-19.2%
N#C/C(=N\Nc1cccc([N+](=O)[O-])c1)C(=O)c1ccc(Br)cc1	-26.1%	29.9µM*	1.0%	?	-20.4%
CCCCCCCCCCOC(=O)C[N+](C)(C)C/C=C(/C)Cl	-25.0%	29.9µM*	-8.9%	-3.1%	-11.8%
COc1cc2c(cc1OC)C(COc1ccc3c(C)cc(=O)oc3c1)N(C(=O)c1cccc(OC)c1OC)CC2 (stereo unspecified)	-10.1%	.	.	0.4%	?
Cc1ccc(NCc2ccc(O)c3ncccc23)cc1	?	2.67µM*	0.4%	-14.9%	-22.4%
COc1cccc(-c2nccc(N(C)Cc3ccco3)n2)c1	35.5µM*	.	.	-19.6%	.
O=C(Nc1ccc(N2CCCC2)c(Cl)c1)c1ccccc1[N+](=O)[O-]	-25.7%	26.7µM*	-5.4%	?	-12.6%
COc1ccc2c(c1)C(c1ccccc1C)CC(=O)O2 (stereo unspecified)	-2.6%	.	.	-16.7%[88.6 µM]	.
Cc1nc(CSc2nsc(/C=C/N(C)C)c2C#N)cs1	?	-8.5%	-1.5%	-20.0%	?
